This passage reports INHIBITION results from ChEMBL document CHEMBL4513216, “Probing the Open Global Health Chemical Diversity Library for Multistage-Active Starting Points for Next-Generation Antimalarials” (ACS Infect Dis, 2020).

Hit rate of the full screen: of about 69,000 compounds, about 8,600 (12%) showed an effect of 50% or more. Shown is part of a subset that was picked to be rich in strong results.

In the assay the test system is Plasmodium berghei. The experiment in a line: Screen against P. berghei liver stage (PbLuc), transformed with Luciferase, at 10uM. It is filed as functional, HepG2. The settings on record: tested at 10 uM.
For `Cc1ccccc1-c1noc(-c2ccc(N(C)C3CCOCC3)nc2)n1`, the INHIBITION is given as 83.2%. Consider `COc1cc(CN2CCCC2)ccc1OC12CCCN(CC1)C2` (stereo not drawn), for which the INHIBITION is -14.7%. For the compound `Cc1ccc(Oc2cc(CN)ccn2)cc1C`, the INHIBITION came out at 45.7%. The same measure for `N#Cc1ccc(C(=O)N2CC[C@H]3[C@@H]2CCC(=O)N3c2ccccc2)cc1`: 43.8%; for `O=C(CN1CCCCC1Cn1cncn1)NCCc1ccsc1` (stereo not drawn): -81.3%.

For the compound `CCc1ccc(CN(C/C=C/c2ccccc2)CCOC)nc1`, the INHIBITION amounted to 52.9%. For the compound `Cc1cccc(NC(=O)CNC(=O)Cn2ncc(Cl)c(Cl)c2=O)c1C`, the INHIBITION worked out at 5.14%.

Turning to `CC(C)N1CCC2(C=C(C(=O)NC3CC3)c3ccccc32)CC1`, the INHIBITION was -24.5%.

Turning to `Cc1ccc(CN2Cc3nnn(C)c3C(COCCN(C)C)C2)s1` (stereo not drawn), the INHIBITION was determined as 10%. Under `CCC(CC)(CNC(=O)OC(C)(C)C)NC(=O)C1CC1` stands -120%. With `O=C(CC1CCN(CCc2ccccc2)CC1)NC1CCOCC1`, the INHIBITION was 25.8%.

For `Cc1ccc(-c2[nH]c3ccccc3c2C(=O)O)c(C)c1`, the INHIBITION worked out at 31.7%. Take `CN(CC(=O)N1CCOCC(CO)C1)Cc1ccc(F)cc1` (stereo not drawn): the INHIBITION worked out at -12.1%. In the case of `Cc1ccc(S(=O)(=O)NCCNC(=O)c2cncnc2C)cc1`, the INHIBITION was found to be 78.1%.

In the case of `CC1CCCN1Cc1ccccc1-c1nc(C(C)(C)C)cc(=O)[nH]1` (stereo not drawn), the INHIBITION turned out to be 9%.

In the case of `O=C(c1cnn[nH]1)N1CCCC1c1nc2cc(F)ccc2[nH]1` (stereo not drawn), the INHIBITION came out at 11.8%. The same measure for `CO[C@H]1CCN(S(=O)(=O)c2cn(C)cn2)[C@H]1Cc1cnn(C)c1`: 10.8%. The same measure for `CC(C)n1nc(CN2CCCC2=O)c2c1CN(C(=O)c1ccno1)C2`: 27.5%; for `Cc1n[nH]c2c1C(c1ccc(F)cc1)SCC(=O)N2` (stereo not drawn): 23.5%; for `O=C(O)CN1CCCC2(CCN2Cc2cccc(F)c2)C1` (stereo not drawn): 44.8%. With `Cc1ccc(S(=O)(=O)N(CCO)C2CC2)cc1N(C)C`, the INHIBITION is 21.3%. In the case of `CCC1CCCCN1Cc1nc2c(cnn2C)c(=O)[nH]1` (stereo not drawn), the INHIBITION is recorded as 25.1%. The same measure for `O=C(c1ccc(F)c(F)c1)N1CCCSCC1CN1CCCC1` (stereo not drawn): 25.3%; for `CSCC[C@H](N)c1nnc(SCc2cc(C)ccc2C)o1`: 12.5%; for `Cc1c[nH]nc1C1CCCCN1C(=O)CCn1nccc1C` (stereo not drawn): 57.5%.

In the case of `OC1(CN2CCCC2)CCCN(Cc2cnc(-c3ccccc3)nc2)C1` (stereo not drawn), the INHIBITION was found to be 45.7%. Turning to `c1ccc(OCc2n[nH]c3c2CN(Cc2cccs2)C3)nc1`, the INHIBITION is reported as -0.804%. As for `COc1ccc(CCN2CCCC(CN(C)Cc3[nH]cnc3C)C2)cc1` (stereo not drawn), the INHIBITION is reported as 16.3%.

`CC(=O)N1CCC(c2ccnc(Nc3ccc(C)cn3)n2)C1` (stereo not drawn): the INHIBITION is -55%. Under `Cc1ccc(S(=O)(=O)N2CCC(S(=O)(=O)c3nncn3C)CC2)cc1C` stands -0.554%; under `O=C(O)COc1ccc(Cl)cc1CN1CCC2(CCNCC2)CC1`, 5.46%; under `Cc1cnn(CCC(=O)N2C[C@@H]3CC[C@H]2CN(CC(=O)N(C)C)C3)c1`, 38.5%. The same measure for `COC1CCN(C(=O)C2CC(=O)N(c3ccccc3Br)C2)CC1` (stereo not drawn): 61.7%. Under `CNC(=O)[C@@H]1C[C@@H](NC(=O)CSc2ccccc2)CN1C1CCOCC1` stands 54.6%. Consider `CNc1nc(C(=O)N2CCCC(COc3ccc(F)cc3)C2)cs1` (stereo not drawn), for which the INHIBITION is listed as 44.9%. As to `O=C(NCCCC(=O)N1Cc2ccccc2C1)NCc1ccsc1`, the INHIBITION was 23.5%.

As for `CN(Cc1noc(C2CC2)n1)C1CCN(Cc2ncc[nH]2)C1` (stereo not drawn), the INHIBITION is reported as 3.1%. The same measure for `CCn1nnc2c1C(COCC(=O)N(C)C)CN(Cc1ccoc1)C2` (stereo not drawn): 53.4%; for `CCc1ccc(C2COCCN2C(=O)Nc2ccc(C(N)=O)c(Cl)c2)o1` (stereo not drawn): 78.3%; for `CCCc1noc(C(C)N2CCN(c3ccc(C#N)cn3)CC2)n1` (stereo not drawn): 5.23%. The same measure for `Cc1nc(N2CCCC2)ncc1-c1cc(O)nc(N2CCCC2)n1`: -11.1%; for `Cn1cnc(C(=O)N2CC3(CCN(S(=O)(=O)c4ccccc4)C3)C2)c1`: -4.02%. The same measure for `COc1ccccc1CN(CC1CCCO1)C(=O)c1cc(C)n[nH]1` (stereo not drawn): -11.3%.

On to `O=C(c1ccnnc1)N1CC[C@H]2[C@H]1CCN2S(=O)(=O)C1CC1`, for which the INHIBITION is recorded as 63.1%. Regarding `O=C(c1cnnn1-c1ccccc1)N1CCCC(c2ccn[nH]2)C1` (stereo not drawn), the INHIBITION came out at 12.9%. On to `c1ccc(-n2nnnc2NCc2ccc3c(c2)OCO3)cc1`, for which the INHIBITION turned out to be 64.5%. In the case of `CCCC1(CO)CCCN(Cc2ncccn2)C1` (stereo not drawn), the INHIBITION was -36.5%. For `CNC(=O)c1cccc(NC(=O)CN2CCCN(S(C)(=O)=O)CC2)c1`, the INHIBITION amounted to -7.27%. The same measure for `Cn1ccc(CN2CCC(CC(=O)NC3CCCC3)CC2)cc1=O`: 27.2%; for `Cc1ccc(OCC(C)NS(=O)(=O)N(C)C)cc1` (stereo not drawn): 51.5%. For the compound `Cc1csc(N2CCN(Cc3cnc4c(c3)c(C)nn4C)CC2)n1`, the INHIBITION came out at 24%. `Cc1nc(C)n(CC2CCCN2CC(=O)NCCc2ccccc2)n1` (stereo not drawn): the INHIBITION was 9.54%. Under `OCC1N(Cc2ccco2)C2CCC1(O)CC2` (stereo not drawn) stands 32.8%; under `CC(O)CN1CCN(C(=O)c2ccn(-c3ccc(F)cc3)n2)CC1` (stereo not drawn), -7.35%; under `CCc1ccc(CN2CCC3(CC2)CC(N2CCN(C)CC2)CO3)cc1` (stereo not drawn), 45.5%.

As to `CCc1cc(CNC(=O)N(C2CC2)C(C)c2ccco2)[nH]n1` (stereo not drawn), the INHIBITION is 55.9%. Under `Cc1noc(C)c1CN1CCc2ncnc(-c3ccoc3)c2CC1` stands 68.4%; under `Cc1cn2c(n1)CCC(NC(=O)CCC1CC1)C2` (stereo not drawn), 26.9%; under `CC(C)c1noc(CN2CCN(C(=O)OC(C)(C)C)C(C)C2)n1` (stereo not drawn), 33.6%. In the case of `COc1ccc(C)cc1CN1CCN(Cc2nccn2C)CC1`, the INHIBITION is given as -190%.

Turning to `Cc1cnn(C2CCCN(C(=O)c3ccc(C(N)=O)cn3)C2)c1` (stereo not drawn), the INHIBITION is recorded as 44.3%.

As to `Cc1ccc(-n2cc(S(=O)(=O)Nc3cccc(C(=O)O)c3C)cn2)cc1`, the INHIBITION was 68%.

Take `Cc1noc(C2CCC3(CCN(C(=O)c4sccc4C)CC3)O2)n1` (stereo not drawn): the INHIBITION was -54.7%. Under `O=C(NCc1cccnc1)c1nc2c(s1)CCCN2c1ncccn1` stands 26.3%; under `CCN1CCC12CCN(C(=O)c1ccsc1)C2` (stereo not drawn), -30%; under `Cc1ncn(-c2cc(N3CCN(S(C)(=O)=O)CC3)ncn2)c1C`, 51.5%. On to `Cc1ccoc1C(=O)N1CC[C@H]2[C@H](C[C@@H](CN3CCCC3)N2C)C1`, for which the INHIBITION amounted to 47.4%. The same measure for `O=C(N1CCCC1)N1CCC2(CCN(Cc3ccccn3)C2=O)C1` (stereo not drawn): 15.6%; for `O=C(COc1ccc(Cl)cc1)N1CCN(c2cnccn2)CC1`: -126%. `Cc1nc(N2CCN3CCCCC3C2)nc2cc(S(C)(=O)=O)ccc12` (stereo not drawn): the INHIBITION is recorded as 20.6%. As to `Cc1noc(CCCC(=O)NC(C)c2ccc(Cl)s2)n1` (stereo not drawn), the INHIBITION is -2.95%. Under `c1cc(-c2ccc3nc(C4CCN(CC5CC5)CC4)nn3c2)cs1` stands 23.6%. Under `CCn1cnnc1CNC(=O)N1CCCCCC1` stands -8.11%; under `Fc1cccc(Nc2nc(N3CCCC3)nc3c2CNCC3)c1`, 76.8%. Under `Cc1nc(NCc2cccnc2)c2c(n1)c(C)nn2C` stands 1.81%; under `CC(C)c1nccc(CN2CCCC(O)(CN(C)C)CC2)n1` (stereo not drawn), -3.55%; under `CCn1c(CNCC2CCCN2c2cccnn2)nc2ccccc21` (stereo not drawn), -0.113%.

Turning to `COCC(=O)N1CCc2ccc(=O)n(Cc3csc(C)n3)c2CC1`, the INHIBITION was 2.41%. For the compound `CCN1Cc2nccn2CC(COCc2csc(C)n2)C1` (stereo not drawn), the INHIBITION is 8.66%. The same measure for `Cc1noc(C)c1CN1CCc2ncnc(-c3ccncc3)c2CC1`: 90.1%; for `CCN(CC)S(=O)(=O)NCC1Cc2ccccc2O1` (stereo not drawn): 7.65%; for `c1cncc(CNc2cccc(OCCN3CCCCC3)c2)c1`: 68%.

Consider `CNC(=O)COC1COC2(CCN(Cc3cccnc3)CC2)C1` (stereo not drawn), for which the INHIBITION came to 67.3%. In the case of `CCCc1nnc(N2CCC3(CC2)CC(=O)NC(=O)C3)o1`, the INHIBITION turned out to be -10.2%. The same measure for `COc1cc(CNC(=O)Nc2nncs2)ccc1O`: -73.6%; for `O=C(c1cnccn1)N1CCC(CN2CCOCC2)CC1`: 30%. Under `Cc1c(C(=O)N2CCCN(S(C)(=O)=O)CC2)cnn1C` stands -4.96%; under `N#Cc1cccc(OCCN2CCC(C(=O)N3CCOCC3)CC2)c1`, 55.4%; under `CCSc1cc(C(=O)NCC(C)(C)N(C)C)ccn1`, 15.7%.

Take `NC(=O)c1ccc(N2CCN(Cc3c(Cl)cncc3Cl)CC2)nc1`: the INHIBITION was 30.7%. Consider `CCOc1ccc2nc(CN3CCOC(CN)C3)ccc2c1` (stereo not drawn), for which the INHIBITION came out at 24.8%. The same measure for `CCn1cnnc1CNC(=O)N(C)C(C)c1cccs1` (stereo not drawn): -41.1%. With `N#Cc1c(N)nc2c(c1C1CCOC1)CCc1cc(O)ccc1-2` (stereo not drawn), the INHIBITION was -3.12%. Under `Cc1noc(C)c1C(=O)N1CCCCC1c1cc(C)n2ccnc2n1` (stereo not drawn) stands 30.4%.

For `c1cncc(C2COC3(CCN(Cc4nccs4)CC3)C2)c1` (stereo not drawn), the INHIBITION amounted to 36.2%. Take `CCCN(CC)c1ccc(C(=O)N2CCCC2c2cnn(C)c2)cn1` (stereo not drawn): the INHIBITION is 22.3%. The same measure for `CN(C)C(=O)C1CCN(C(=O)c2c[nH]c3cc(Cl)ccc23)CC1`: -32.2%. For the compound `O=C(C(c1ccccc1)S(=O)(=O)c1ccccn1)N1CCCCC1` (stereo not drawn), the INHIBITION amounted to 24.7%.

On to `COCCCNC(=O)Nc1cccc(Cl)c1-n1cccn1`, for which the INHIBITION came out at -31.5%. Under `O=C(Nc1cc(F)ccc1OCC1CCCO1)NC1CC1` (stereo not drawn) stands -12.1%. For `NC(=O)c1csc(N2C[C@@H](CN3CCCCC3)[C@@H](CO)C2)n1`, the INHIBITION amounted to 14.45%. With `CC(C)c1cc(NC(=O)Cn2cnc3ccccc3c2=O)[nH]n1`, the INHIBITION is -27.4%.

Turning to `CS(=O)(=O)CC1(CNc2c(C#N)cnc3ccc(Cl)cc23)CC1`, the INHIBITION was -14.1%. The same measure for `CSCC(=O)N(C)Cc1noc(-c2ccccc2)n1`: 55.9%; for `CN(C)C(=O)c1coc(COc2ccccc2)n1`: 19.4%. The same measure for `CSc1nc2ccsc2c(=O)n1CC(=O)NC1CCCCC1`: 26.6%; for `COc1cccc(C2CCCN2CCCNS(C)(=O)=O)c1` (stereo not drawn): 15.3%. Under `CN1C(=O)CCCC12CCCN(C(=O)c1ccc3c(c1)OCO3)C2` (stereo not drawn) stands -36.8%.
